In PubChem BioAssay:
Calls of active or inactive are those of the source.

Columns and labels:
[1] = anti-His antibody binders, primary screen, artefact control for SMM control protein annotation, biochemical, small-molecule microarray, 635 nm fluorescence (AID 1128); conditions: anti-His Alexa647 antibody binding, higher = more signal;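 further: score merges feature fluorescence with signal-to-noise for each printed compound spot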
[2] = test system: Human papillomavirus type 1a E7 protein (residues 1-88); assay: HPV1a E7 small-molecule binders, primary screen, biochemical, small-molecule microarray, residues 1-88, 635 nm (AID 1129); conditions: small-molecule microarray binding, fluorescence 635 nm; higher = more signal
[3] = target: Focal adhesion kinase 1 (Homo sapiens) (UniProt Q05397); assay: small-molecule microarray binders of FAK, primary screen, biochemical, 635/667 nm fluorescence, BSA, DTT (AID 1130); conditions: PTK2 binding, 635 nm fluorescence, higher = more signal;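 further: composite of spot emission at 667 nm and signal to noise over triplicate slides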
Chain of Focal adhesion kinase 1 (Homo sapiens) (Q05397 whole entry, looked up): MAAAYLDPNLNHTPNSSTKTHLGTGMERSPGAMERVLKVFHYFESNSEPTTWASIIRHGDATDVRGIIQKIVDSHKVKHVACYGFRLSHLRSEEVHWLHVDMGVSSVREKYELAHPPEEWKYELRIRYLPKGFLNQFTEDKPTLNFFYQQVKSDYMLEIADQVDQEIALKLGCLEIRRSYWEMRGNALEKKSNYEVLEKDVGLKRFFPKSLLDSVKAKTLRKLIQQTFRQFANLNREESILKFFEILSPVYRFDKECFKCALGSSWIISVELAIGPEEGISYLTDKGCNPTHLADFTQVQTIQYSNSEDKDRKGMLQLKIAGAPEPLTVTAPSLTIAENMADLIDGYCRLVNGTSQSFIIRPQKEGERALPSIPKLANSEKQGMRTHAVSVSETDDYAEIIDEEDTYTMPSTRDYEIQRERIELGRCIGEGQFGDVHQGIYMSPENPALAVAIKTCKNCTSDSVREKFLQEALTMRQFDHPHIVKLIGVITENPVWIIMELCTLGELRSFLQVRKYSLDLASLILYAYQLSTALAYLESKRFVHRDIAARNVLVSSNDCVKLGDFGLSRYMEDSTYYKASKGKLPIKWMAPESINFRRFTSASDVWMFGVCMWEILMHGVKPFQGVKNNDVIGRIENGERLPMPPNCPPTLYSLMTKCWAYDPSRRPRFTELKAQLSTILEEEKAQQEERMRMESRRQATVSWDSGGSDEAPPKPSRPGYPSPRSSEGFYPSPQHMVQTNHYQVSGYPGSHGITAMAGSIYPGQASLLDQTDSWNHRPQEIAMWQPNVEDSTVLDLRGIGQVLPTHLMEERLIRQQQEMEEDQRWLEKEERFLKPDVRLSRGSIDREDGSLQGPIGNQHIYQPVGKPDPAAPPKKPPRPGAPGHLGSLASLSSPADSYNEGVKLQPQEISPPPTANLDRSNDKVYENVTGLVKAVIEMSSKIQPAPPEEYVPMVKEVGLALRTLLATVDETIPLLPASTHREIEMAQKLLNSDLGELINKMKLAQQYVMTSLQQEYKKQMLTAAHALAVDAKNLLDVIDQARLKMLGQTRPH

[4] = test system: Fibrinogen (Alexa647-labelled); assay: fibrinogen binders on compound microarrays, profiling panel, artefact control for SMM control-protein annotation, biochemical, small-molecule microarray, 635/667 nm fluorescence (AID 1131); conditions: fibrinogen-A647 binding fluorescence, higher = more signal;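 further: z-score merges 667 nm fluorescence with per-spot signal-to-noise over triplicate slides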
[5] = target: Follistatin (Homo sapiens) (UniProt P19883); assay: follistatin binders on small-molecule microarrays, primary screen, biochemical, small-molecule microarray, 635/667 nm fluorescence (AID 1132); conditions: FST binding, 635 nm fluorescence, higher = more signal
Chain of Follistatin (Homo sapiens) (P19883 whole entry, looked up): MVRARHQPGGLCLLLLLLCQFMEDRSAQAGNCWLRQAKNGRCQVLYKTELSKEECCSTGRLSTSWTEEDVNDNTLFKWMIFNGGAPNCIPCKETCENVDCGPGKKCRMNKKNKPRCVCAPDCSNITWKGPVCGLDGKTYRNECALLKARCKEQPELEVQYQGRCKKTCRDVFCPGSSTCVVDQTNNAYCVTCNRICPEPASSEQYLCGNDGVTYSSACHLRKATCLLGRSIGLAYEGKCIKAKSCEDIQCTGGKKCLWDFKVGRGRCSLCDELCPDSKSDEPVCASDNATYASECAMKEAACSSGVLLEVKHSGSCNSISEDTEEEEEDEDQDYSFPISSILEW

[6] = target: Fibroblast growth factor 2 (Homo sapiens) (UniProt P09038); assay: FGF2 binders on small-molecule microarrays, primary screen, biochemical, small-molecule microarray, 635/667 nm fluorescence (AID 1133); conditions: small-molecule microarray binding, FGF2, fluorescence 635/667; higher = more signal
Chain of Fibroblast growth factor 2 (Homo sapiens) (P09038 whole entry, looked up): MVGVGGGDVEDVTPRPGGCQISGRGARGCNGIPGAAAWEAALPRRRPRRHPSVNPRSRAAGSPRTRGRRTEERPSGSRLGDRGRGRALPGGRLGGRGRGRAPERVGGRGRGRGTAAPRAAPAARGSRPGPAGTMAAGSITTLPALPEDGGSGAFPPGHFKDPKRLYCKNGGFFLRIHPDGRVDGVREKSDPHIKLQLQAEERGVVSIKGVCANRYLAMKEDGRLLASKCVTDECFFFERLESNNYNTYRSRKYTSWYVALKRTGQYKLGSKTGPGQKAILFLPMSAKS

[7] = mitochondrial membrane potential change in A549 cells, profiling panel, cell-based, JC-1 fluorescence, basal, 24 h, 100 nL (AID 1138); conditions: higher = more signal;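 further: A549 lung adenocarcinoma cells under basal conditions with no added stimulus; test concentration not given here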
[8] = test system: Lefty1; assay: Lefty1 binders on small-molecule microarrays, primary screen, biochemical, small-molecule microarray, 635/667 nm fluorescence (AID 1139); conditions: small-molecule microarray binding, fluorescence 635/667; higher = more signal
[9] = test system: wheat germ agglutinin (Triticum aestivum), Alexa647-labelled; assay: wheat germ agglutinin binders on compound microarrays, profiling panel, artefact control for SMM control-protein annotation, biochemical, small-molecule microarray, 635/667 nm fluorescence (AID 1140); conditions: WGA-A647 binding, 635 nm fluorescence, higher = more signal;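 further: score merges 667 nm feature emission with signal to noise over triplicate slides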
[10] = target: Luciferin 4-monooxygenase (Photinus pyralis) (UniProt P08659); assay: firefly luciferase enzyme inhibitors, primary screen, biochemical, luminescence, purified enzyme, 2006 set (AID 1141); conditions: SteadyGlo luminescence, 30 min, higher = more signal, called active from +8 up or from −8 down;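 further: cell-free assay with purified firefly luciferase at 100 ng per well in PBS; test concentration not given here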
Chain of Luciferin 4-monooxygenase (Photinus pyralis) (P08659 whole entry, looked up): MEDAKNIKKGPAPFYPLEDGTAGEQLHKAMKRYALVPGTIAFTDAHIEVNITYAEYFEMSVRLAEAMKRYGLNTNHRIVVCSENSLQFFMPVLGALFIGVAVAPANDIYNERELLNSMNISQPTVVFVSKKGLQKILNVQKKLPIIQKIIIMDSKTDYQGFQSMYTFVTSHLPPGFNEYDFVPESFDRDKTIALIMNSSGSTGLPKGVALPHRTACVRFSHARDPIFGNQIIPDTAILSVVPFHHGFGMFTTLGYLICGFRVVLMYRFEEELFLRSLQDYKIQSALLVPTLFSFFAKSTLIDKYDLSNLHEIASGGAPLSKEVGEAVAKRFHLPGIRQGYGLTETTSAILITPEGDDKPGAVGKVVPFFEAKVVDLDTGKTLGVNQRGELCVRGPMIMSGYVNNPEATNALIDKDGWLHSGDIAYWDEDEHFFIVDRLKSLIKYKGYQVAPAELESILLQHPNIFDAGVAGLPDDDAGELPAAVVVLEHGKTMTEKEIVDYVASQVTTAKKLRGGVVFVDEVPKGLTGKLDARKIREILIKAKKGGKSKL

Structure (SMILES)	composite z-score [1]	composite z-score [2]	composite z-score [3]	composite z-score [4]	composite z-score [5]	composite z-score [6]	z-score [7]	composite z-score [8]	composite z-score [9]	z-score [10]
C=CCOC(=O)[C@@H]1[C@H]2C(=O)O[C@H](c3ccccc3)[C@H](c3ccccc3)N2[C@H](c2ccc(OCCOC(=O)[C@H]3C[C@H]4C(=O)N[C@@H](CCCCNC(C)=O)C(=O)N4[C@H]3c3ccc(O)cc3)cc2)[C@@]12C(=O)Nc1ccc(I)cc12	1.21	0.894	-0.145	0.852	1.08	1.7	-0.815	1.08	0.115	-0.608 (inactive)
COCCOC(=O)N1C(=O)[C@@]2(c3cc(C#CCNC(N)=O)ccc31)[C@H](c1ccc(OCCO)cc1)N1[C@H](c3ccccc3)[C@H](c3ccccc3)OC(=O)[C@H]1[C@@H]2C(=O)N1CCCCCCC1	-0.347	0.718	0.422	0.355	1.35	0.117	-0.99	0.854	0.884	-1.45 (inactive)
COc1ccc(NN2C(C(O)c3cc(OC)c(OC)c(OC)c3)C=CC3C(=O)N(C4CCCCC4)C(=O)C32)cc1 (stereo not given)	0.717	1.21	1.06	0.965	0.412	-0.418	0.469	0.133	1.22	0.582 (inactive)
C=CC[C@@]1(C(=O)NCC(O)CO)N=C(c2ccc(OCCCO)cc2)O[C@@H]1c1ccccc1CN=[N+]=[N-] (stereo not given in full)	1.55	0.756	0.77	0.198	0.415	-0.492	1.37	-0.548	0.569	-0.117 (inactive)
COc1ccc([Si](C)(C)[C@H]2[C@H](CC(=O)N(CCO)Cc3ccccc3)O[C@@]3(C(=O)N(C)c4ccccc43)[C@@H]2C)cc1	1.62	1.08	0.711	-0.0177	1.06	1.01	1.61	1.11	-0.0039	0.59 (inactive)
COC(=O)C[C@H]1O[C@]2(C(=O)N(Cc3ccccc3)c3ccc(I)cc32)[C@@H](C)[C@@H]1[Si](C)(C)c1ccc(OC)cc1	-0.421	-0.807	-0.172	-0.774	-0.274	-0.222	0.0578	-0.603	0.322	0.417 (inactive)
COCCCNC(=O)[C@@H]1c2ccccc2C(=O)N(CC23CC4CC(CC(C4)C2)C3)[C@H]1c1ccc(CO)cc1	-0.348	0.816	0.412	-0.434	1.39	0.875	-0.648	0.19	0.728	0.438 (inactive)
COC(=O)[C@@]1(Cc2ccccc2N=[N+]=[N-])N=C(c2ccc(OCCCO)cc2)O[C@H]1c1ccccc1CN=[N+]=[N-]	1.65	1.02	0.926	0.168	1.29	0.609	1.02	-0.213	0.727	-1.76 (inactive)
COC(=O)C[C@H]1O[C@]2(C(=O)N(C)c3ccccc32)[C@@H](C)[C@@H]1[Si](C)(C)c1ccc(OC)cc1	0.284	0.824	0.0035	0.728	0.328	0.792	0.569	1.33	0.332	-0.274 (inactive)
CCOC(=O)C[C@H]1[C@H](OC(=O)c2cc3ccccc3oc2=O)[C@@H](NC(=O)c2ccc3ccccc3c2)c2cc(OCCCO)ccc2N1C(=O)c1ccc2ccccc2n1	0.322	1.04	0.0147	0.973	0.986	0.927	1.33	0.488	1.05	-0.233 (inactive)
C=C(COC)/C(=C/C[C@H](OC(C)=O)c1ccc(OCCO)cc1)c1cnc2ccccc2c1	-0.418	1.14	0.771	0.333	1.4	0.813	1.8	1.27	1.23	-1.81 (inactive)
C=C(COC)/C(=C/C[C@@H](OC(C)=O)c1cccc(OCCO)c1)c1cc(C(=O)OC)ccc1OC	-1.25	0.0995	-0.453	-1.09	0.954	0.202	1.37	0.499	-1.12	-2.09 (inactive)
CC[C@@H]1C=C(C(=O)O)[C@H](c2ccccc2)N1S(=O)(=O)c1ccc([N+](=O)[O-])cc1	1.34	1.24	0.783	-0.368	0.221	-0.715	-0.506	-0.177	1.01	0.631 (inactive)
CO[C@H]1O[C@H](CO)[C@@H](OC(=O)Nc2ccccc2)[C@H](OC(=O)Nc2ccc3c(c2)OCO3)[C@@H]1OC(=O)Nc1ccc2c(c1)OCO2	2.53	1.2	1.02	0.771	0.87	0.0385	1.18	0.563	1.21	-5.6 (inactive)
C#CCCCON=C1C[C@@H](O)[C@@H](O)[C@@H]2[C@@H]3C(=O)N(Cc4ccc5c(c4)OCO5)C(=O)[C@@H]3CC[C@@H]12	2.73	0.226	-0.0967	0.903	0.669	0.0999	0.505	0.847	1.14	0.76 (inactive)
